FLuc modulator: inhibits or activates purified firefly luciferase, miR-21 counter-screen. P08659. purified FLuc, Km substrates, luminescence inhibition. Potency, µM (top dose mostly 57.5 µM), for inactives: at the top dose activity change, negative = inhibition, actives largely listed as inhibitors. 360,000 compounds, 6.9% hits;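 note: plate controls were vehicle for no effect and reference inhibitor for full effect; nearly all actives have a fitted effect of over 55% in size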
Target sequence (P08659 whole entry, looked up): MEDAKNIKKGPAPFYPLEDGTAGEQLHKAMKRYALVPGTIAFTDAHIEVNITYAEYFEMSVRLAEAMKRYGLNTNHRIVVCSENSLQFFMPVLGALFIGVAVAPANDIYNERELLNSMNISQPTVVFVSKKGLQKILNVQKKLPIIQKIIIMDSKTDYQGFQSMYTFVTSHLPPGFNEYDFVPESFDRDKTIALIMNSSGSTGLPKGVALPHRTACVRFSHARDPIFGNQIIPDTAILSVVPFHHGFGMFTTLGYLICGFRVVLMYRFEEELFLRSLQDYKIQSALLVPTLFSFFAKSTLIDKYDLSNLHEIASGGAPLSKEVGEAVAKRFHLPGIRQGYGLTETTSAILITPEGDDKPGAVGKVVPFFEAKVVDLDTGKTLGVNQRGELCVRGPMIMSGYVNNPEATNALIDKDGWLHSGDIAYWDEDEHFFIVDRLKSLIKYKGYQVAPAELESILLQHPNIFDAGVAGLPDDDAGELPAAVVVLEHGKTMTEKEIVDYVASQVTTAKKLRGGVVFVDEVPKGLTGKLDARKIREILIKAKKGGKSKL
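Purified P. pyralis luciferase (10nM final) with 10uM D-luciferin and 10uM ATP (Km levels) in 50mM Tris acetate pH 7.5, 10mM Mg acetate, 0.01% Tween-20, 0.05% BSA; qHTS 6-point titration, ~60 µM downward; luminescence read.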
NPC1 promoter act: activates the NPC1 promoter. 320,000 compounds, 2.4% hits. Huh7 NPC1 promoter luciferase reporter, 24 h. Potency, µM (highest dose often 9.22 µM), without a hit: at the top dose activation, hits mostly activators; note: % of control where 0% means no effect; nearly all actives have a fitted effect of over 60% in size
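NPC1 promoter–luciferase Huh7 cells; 24 h compound; luminescence.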
ELG1 repair inh: blocks ELG1-dependent DNA repair in HEK293T cells | HEK293T ELG1-luciferase reporter, luminescence, 16 h; DNA damage induced by 5-fluorouridine | Potency, µM (series often up to 46.1 µM), for the others: at the top dose activity change, negative = inhibition, actives largely listed as inhibitors | 330,000 compounds, 2.3% hits | AID 504467; note: % is set by controls: 0 for no effect and ±100 for the full control effect; nearly all actives have a fitted effect of over 55% in size
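DMSO vehicle served as the neutral condition. Each well held 2,000 cells given 5-fluorouridine plus compound; after 16 hr at 37 °C/5% CO2, ONE-Glo was added and luciferase measured 30 min later.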
SMN2 splice enh: SMN2 splice variant enhancement. HEK293 SMN2-luciferase splicing reporter, luminescence, 30-36 h. Potency, µM (highest dose often 46.1 µM), for inactives: top-dose activity change, positive = activation, hits mostly activators. 210,000 compounds, 2.8% hits. AID 1458; note: % of control where 0% means no effect; nearly all actives have a fitted effect of over 55% in size
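qHTS luciferase splicing reporter: luminescence rises when SMN2 exon 7 is included in transfected HEK293 cells. Compound exposure lasted 30-36 h at 37C, with 4.5 mM final sodium butyrate as control, followed by a ONE-Glo read.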
Rab9 promoter act: Rab9 promoter activation | Huh7 Rab9 promoter-luciferase reporter, luminescence, 24 h | 320,000 compounds, 2.8% hits | Potency, µM (titrated, usually from 9.22 µM), without a hit: top-dose activation, negative = inhibition, most hits filed as activators; note: % of control where 0% means no effect; nearly all actives have a fitted effect of over 60% in size
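Luminescence from Amplite-detected luciferase (10 minutes, ambient) reports Rab9 promoter activation. Before that, stable Rab9-luciferase Huh7 cells (1500/well, reduced-serum OP-MEM I plus 10% FBS) were exposed to compound for 24 hours at 37C.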
ELG1 genotoxic: induces genotoxicity in HEK293T cells with luciferase-tagged ELG1 | HEK293T ELG1-luciferase reporter, luminescence, 16 h | Potency, µM (doses to about 46 µM), for inactives: at the top dose activity change, positive = activation, actives largely listed as activators | 330,000 compounds, 1.3% hits | AID 504466; note: % of control where 0% means no effect; nearly all actives have a fitted effect of over 60% in size
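Screening used a luciferase reporter fused to human ELG1 in HEK293T cells. Luminescence was read on a CCD plate imager after 16 hr exposure and 30 min ONE-Glo incubation.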
The depositor's hits bear a star; ? = inconclusive; . = no result shown; [ ] = another dose, or the depositor's remark. The list is not random: actives were taken first. Their share in the collection is about 9.2%. Calls come from the whole dose curve; as a rule, active = well fitted curve in the direction sought with a large enough effect; inconclusive = small, poorly fitted or top-dose-only effect, or another doubt; inactive = no such curve, though single readings can be large; an effect the other way counts as inactive or inconclusive. Potency is the fitted concentration of half-maximal effect.

SMILES | FLuc modulator | NPC1 promoter act | ELG1 repair inh | SMN2 splice enh | Rab9 promoter act | ELG1 genotoxic
CCOc1ccc(NC(=O)Cc2ccccc2)cc1 | 21µM* | 3.5µM* | ? | 8.9µM* | 2.8µM* | ?
O=C(NC(=S)Nc1ccc2c(c1)OCO2)c1ccc(Cl)cc1 | ? | 4µM* | ? | 13µM* | 2.2µM* | ?
CCOC(=O)CN1C(=O)S/C(=C/c2ccc(N3CCCCC3)o2)C1=O | ? | 0% | 14% | -5% | -1% | 1%
O=C(Nc1cccc(C(=O)O)c1)Nc1cccc2ccccc12 | 2.1µM* | 2µM* | ? | . | 3.5µM* | 8%
S=C(NCc1ccco1)Nc1ccc(Cl)cc1Cl | ? | 16% | ? | -24% | 19% | 17%
COc1cccc(/C=N/NC(=O)c2ccc(-c3ccccc3)cc2)c1O | 2% | -33% | ? | -78% | -29% | 2%
O=C(/C=C/c1ccc(OCCCF)cc1)N1CCOCC1 | 24µM* | ? | ? | . | ? | ?
O=C(NCc1ccccc1)C(=O)Nc1nc(C23CC4CC(CC(C4)C2)C3)cs1 | -6% | -1% | ? | -14% | -5% | -4%
CCc1cc(OCCOCCN(C)C)ccc1Cl | 2% | -5% | -6% | -18% | -6% | -4%
COc1ccc(-c2nc3scc(CCNS(=O)(=O)c4ccc(Oc5ccccc5)cc4)n3n2)cc1OC | -11% | . | . | . | . | .
C/C(=N\NS(=O)(=O)c1ccc(C)c([N+](=O)[O-])c1)c1ccc2c(c1)OCO2 | 11µM* | 2% | 17% | . | -10% | 0%
CCCc1nnc(NC(=O)CC(=O)Nc2ccccc2C(=O)O)s1 | 19µM* | 24% | ? | -11% | -1% | 1%
COc1ccc(-c2cc(C(F)(F)F)nc(-n3cc(Cl)cn3)n2)cc1 | 0% | -8% | 23µM* | -44% | -2% | -12%
CNC(=O)/C(C#N)=C\c1cc(C)n(-c2ccc(N3CCOCC3)cc2)c1C | -2% | 2% | ? | . | 4% | 9%
Cc1ccc(S(=O)(=O)CC(=O)Nc2ncc([N+](=O)[O-])s2)cc1 | -1% | -1% | -25% | . | 4% | -10%
O=C(CCC(=O)N1CCN(S(=O)(=O)c2ccc([N+](=O)[O-])cc2)CC1)N1CCOCC1 | . | . | 13% | . | . | 0%
CCN(CC(=O)Nc1ccccc1C(F)(F)F)C(=O)/C=C/c1ccc(Cl)c([N+](=O)[O-])c1 | -1% | -1% | 20% | . | -5% | 5%
COc1ccc(-c2cc(C(=O)c3c(N)n(C)c(=O)n(C)c3=O)c3ccccc3n2)cc1OC | 9.5µM* | 9% | ? | . | 24% | ?
Cc1cccc(C(=O)Nc2sc(-c3ccccc3)cc2C(=O)O)c1 | 11µM* | 2.5µM* | ? | . | ? | ?
CCOC(=O)c1ccc(NC(=O)c2cccc3c(=O)c4c([nH]c23)CCCC4)cc1 | 2% | . | . | . | . | .
CCOC(=O)C1=C(C)N(c2ccccc2)C(=O)/C1=C\c1ccc(O)c(OC)c1 | ? | -4% | ? | . | 1% | 0%
CC(C(=O)Nc1ccc(O)cc1)c1cccc(C(=O)c2ccccc2)c1 (stereo not drawn) | -6% | -8% | 16µM* | -30% | -8% | -5%
COc1cccc(NC(=O)CCC(=O)N2Cc3ccccc3Oc3ncccc32)c1 | -14% | . | . | . | . | .
Cc1ccc(S(=O)(=O)Nc2ccc(C(=O)NCCCN3CCOCC3)cc2)cc1[N+](=O)[O-] | 0% | -2% | 21% | . | 2% | 2%
CCOC(=O)Cc1c(C)nc2c(-c3ccc(Cl)cc3)cnn2c1C | 27µM* | 1% | 8% | -6% | -1% | 5%
SMILES | FLuc modulator | NPC1 promoter act | ELG1 repair inh | SMN2 splice enh | Rab9 promoter act | ELG1 genotoxic
O=C(Nc1cccnc1)c1ccc(Cl)c(S(=O)(=O)N2CCOCC2)c1 | 2% | -2% | ? | . | 6% | -5%
COc1ccc2c3c(cccc13)C(=O)CC2 | -14% | -2% | 6% | . | -1% | 0%
CCOC(=O)CNC(=O)O[C@@H]1C(=O)c2cc(Br)ccc2O[C@H]1c1cccc(OC)c1 | . | . | . | 20% | . | .
COc1ccc(-c2cc(C(=O)OCC(=O)Nc3cc(C)on3)c3ccccc3n2)cc1OC | ? | 3% | -12% | -6% | -1% | 6%
S=C(Nc1ccc2c(c1)OCCO2)Nc1ccccc1Cl | 15µM* | 19% | ? | . | 25% | ?
COc1ccc(-c2coc3c(O)c(OC)ccc3c2=O)cc1 | . | . | . | 1.6µM* | . | .
COc1ccc2oc(=O)c(C(=O)Nc3ccc(C(=O)O)cc3)cc2c1 | 6.7µM* | . | . | -1% | . | .
CC(C)CCn1cnc2c(sc3nc4c(cc32)CSC(C)(C)C4)c1=O | 0.6µM* | 1µM* | ? | -5% | 0.63µM* | ?
C/C(=N\Nc1ccc(Cl)cc1)c1ccccn1 | 11µM* | 11% | ? | 14µM* | ? | 21µM*
S=C(NCc1ccco1)Nc1ccc(Br)cc1Cl | 27µM* | 30% | 10% | 9% | ? | ?
O=C(c1cc(-c2ccccc2O)on1)N1CCc2ccccc2C1 | ? | -5% | ? | 21% | 6% | 16%
S=C(NCc1ccccn1)Nc1ccc(Br)cc1Cl | ? | 29% | ? | 11µM* | 3.2µM* | ?
COc1ccc(C(=O)n2cc(C(=O)c3cc(C)ccc3O)cn2)cc1 | 5% | -4% | ? | ? | -10% | -7%
O=C(NCc1nc2ccccc2[nH]1)c1cccc(Cl)c1 | -3% | . | . | -7% | . | .
CC(C)CNC(=O)C1CCCN(C(=O)NCc2ccccc2)C1 (stereo not drawn) | 0% | 0% | 8% | . | 0% | 0%
Nc1cc(=O)[nH]c(SCC(=O)N2N=C(c3ccc4ccccc4c3)CC2c2ccccc2)n1 (stereo not drawn) | 3% | 2% | -15% | . | 0% | -10%

Screening results: PubChem BioAssay, National Center for Advancing Translational Sciences (NCATS)
